p53 reactivator – restores transcriptional activity of mutant p53 | H1299 p53-A138V BP100-luciferase reporter, luminescence, 24 h | Potency, µM (highest dose often 92.2 µM), inactives show at the top dose activity change, positive = activation, usual class: activators | 320,000 tested, 0.063% active; also: % of control where 0% means no effect; nearly all actives have a fitted effect of over 45% in size
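H1299 (p53-null), stable ts p53-A138V + BP100-Luc; 1000 cells/well, Opti-MEM/10% FBS; cpd 4 pt, 1:5; 24 h, 37 deg C, 5% CO2; detection reagent 10 min RT; luminescence.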
AT treatment – potential ataxia-telangiectasia treatment | F2112 A-T fibroblasts, KAP-1 phosphorylation AlphaLISA; neocarzinostatin DNA damage 30 min before lysis | 320,000 tested, 0.19% active | Potency, µM (highest dose often 57.5 µM), for the others: top-dose activation, usual class: activators; also: % of control where 0% means no effect; nearly all actives have a fitted effect of over 45% in size
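hTERT-immortalized A-T patient fibroblasts (F2112), 500 cells/well in OPTI-MEM, 1% FBS, got compounds for 60 min, then NCS for 30 min at 37C. Lysates were then assayed for phospho-KAP-1 by AlphaLISA (anti-pKAP1 donor, anti-KAP1 acceptor beads), 6 hr at 25C.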
ERG-DNA inh – ERG Ets/DNA interaction inhibition | P11308 | Potency, µM (series often up to 76.9 µM), for the others: top-dose FP activity, negative = inhibition, actives largely listed as inhibitors | fluorescence polarization, His-ERG Ets domain / labelled DNA | 370,000 tested, 0.028% active; active = well fitted inhibition curve with a large enough effect in the polarisation, with a control signal flat; inconclusive = small, poorly fitted or top-dose-only effect, or effect the other way, or a change in a side signal; inactive = no such curve, though single readings can be large or run the other way; the % refers to the polarisation;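 also: polarization taken with two DNA probes labelled with fluorescein and Texas red; % of control where 0% means no effect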
Target sequence (P11308 whole entry, looked up, the tested form may be a part): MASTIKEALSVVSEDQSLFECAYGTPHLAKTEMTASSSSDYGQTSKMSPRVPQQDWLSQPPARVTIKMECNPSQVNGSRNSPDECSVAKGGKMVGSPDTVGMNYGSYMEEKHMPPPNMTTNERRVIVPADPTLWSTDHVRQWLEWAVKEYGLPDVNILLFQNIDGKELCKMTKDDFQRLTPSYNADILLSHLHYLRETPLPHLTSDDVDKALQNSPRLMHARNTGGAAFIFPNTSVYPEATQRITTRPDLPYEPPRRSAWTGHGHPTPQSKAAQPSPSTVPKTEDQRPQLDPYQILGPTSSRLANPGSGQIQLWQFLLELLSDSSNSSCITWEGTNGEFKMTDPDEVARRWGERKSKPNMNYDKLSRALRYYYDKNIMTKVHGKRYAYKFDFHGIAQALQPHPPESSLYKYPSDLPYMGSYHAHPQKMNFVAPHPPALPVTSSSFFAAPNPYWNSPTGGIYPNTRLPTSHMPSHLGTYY
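His-tagged ERG Ets domain (1 uM in the protein solution; 300mM KCl, 50mM Tris-HCl, 1mM EDTA, 1mM DTT, pH 7.5) received compound, then a probe mix of 5 nM fluorescein-DNA and 100nM Texas-615-DNA. Fluorescence polarization was read for both dyes.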
GCN5L2 inh – inhibitors of human GCN5L2 histone acetyltransferase | Q92830 | GCN5L2 HAT assay, ThioGlo1 CoA-SH fluorescence | Potency, µM (titrated, usually from 58.9 µM), without a hit: at the highest dose activity change, negative = inhibition, usual class: inhibitors | 390,000 tested, 0.21% active; also: % is scaled to controls: 0 for no effect and ±100 for the full control effect
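Fluorescence readout, Ex340nm/Em540nm: ThioGlo1 (50uM final) reacts with free CoA thiol released as 20nM GCN5L2 acetylates H3(1-25) peptide (75uM) using acetyl-CoA (70uM). Compound and enzyme sat 15 min beforehand; 20 min room-temperature reaction.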
Tb PFK inh – blocks T. brucei phosphofructokinase | O15648 | T. brucei PFK, ADP-Glo luminescence | AID 485367 | 330,000 tested, 0.17% active | Potency, µM (series often up to 57.5 µM), for the others: at the top dose activity, negative = inhibition, hits mostly inhibitors;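 also: 0% = uninhibited 1x PFK enzyme wells and -100% = no-enzyme wells; nearly all actives have a fitted effect of over 60% in size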
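In TEA buffer at pH 8.0 with 5 mM MgCl2, enzyme (1.25 nM) converted F6P (0.5 mM) and ATP (0.1 mM) for 45 min at room temperature. ADP product was read by luciferase luminescence.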
ASM inhibitor – human S-ASM enzyme inhibition; P17405; placental ASM, HMU-PC fluorogenic substrate, 60 min; Potency, µM (doses to about 57.5 µM), for inactives: at the top dose activity change, negative = inhibition, most hits filed as inhibitors; 340,000 tested, 0.006% active; AID 504937
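Human placenta-derived ASM enzyme was preincubated with compound for 10 minutes at room temperature, then given fluorogenic substrate HMU-PC0 (9 uM final) for 60 minutes at 37 °C; a pH 10 stop preceded fluorescence reading at Ex 386/Em 447 nm.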
* = called active by the depositor; i = inactive; u = inconclusive; x = no result shown; ! = a repeat was not active. A selection: hits, their analogues and other compounds. The true share with any hit is near 0.55%. Unless noted, calls follow the shape of the dose curve; as a rule, active = well fitted curve in the direction sought with a large enough effect; inconclusive = small, poorly fitted or top-dose-only effect, or another doubt; inactive = no such curve, though single readings can be large; an effect the other way counts as inactive or inconclusive. Potency is read from the fitted curve at half-maximal effect.

SMILES	p53 reactivator	AT treatment	ERG-DNA inh	GCN5L2 inh	Tb PFK inh	ASM inhibitor
Cc1ccc(Cl)cc1NC(=O)c1cc(S(=O)(=O)N2CCCCCC2)cn1C	x	x	-11%	-1%	x	x
O=C(NC(=S)Nc1ccccc1Br)C1CCCC1	28µM*	-9%	-5%	-6%	7%	-6%
COCCN(C(=S)Nc1ccc(C)c(C)c1)C(C)c1ccco1 (stereo unspecified)	5%	2%	11%	-5%	0%	-1%
COc1ccccc1C(=O)Nc1ccccc1SC(=O)c1ccccc1OC	13µM*	23%	12%	1%	u	-1%
O=c1c2cc3c(cc2nc2sc(Nc4ccc(F)cc4F)nn12)OCO3	x	x	9%	-4%	x	x
CCOC(=O)c1c(C)n(S(=O)(=O)c2ccc(C)cc2)c2ccc(NS(=O)(=O)c3ccc(C)cc3)cc12	x	x	5%	-17%	x	x
COc1ccc(N(C(=O)c2ccc(S(=O)(=O)N3CCOCC3)cc2)C2C=CS(=O)(=O)C2)cc1 (stereo unspecified)	3%	-2%	-1%	2.2µM*	-4%	4%
Cc1ccc2onc(CC(=O)N3CCN(c4ccc(F)cc4)CC3)c2c1	x	x	-1%	-4%	x	x
COc1ccc(/C=C2/SC(=S)N(Cc3ccccc3)C2=O)cc1O	-8%	40µM*	40%	-6%	-23%	u
CCOC(=O)c1cnc2nc(NCc3ccc(OCC)cc3)[nH]n2c1=O	x	x	-6%	u	x	x
CC(C)C(=O)OCC(=O)[C@@]12OC(C3CCCCC3)O[C@@H]1CC1C3CCC4=CC(=O)C=C[C@]4(C)C3[C@@H](O)C[C@@]12C (stereo partly specified)	x	x	x	-23%	x	x
O=S(=O)(c1ccccc1)N1CCN(Cc2ccccc2C(F)(F)F)CC1	7%	12%	6%	-7%	-1%	-3%
O=C(Nc1c(C(=O)c2ccccc2)oc2ccccc12)c1ccc(F)cc1	x	x	-1%	-4%	x	x
Cc1c(C(=O)Nc2nnc(C3CC3)s2)oc2c(Cl)cccc12	8%	9%	-4%	2%	0%	-3%
CCOC(=O)C(CS)NCCN[C@@H](CS)C(=O)OCC (stereo partly specified)	x	x	x	20µM*	x	x
CC1CCN(c2ccc(NC(=S)NC(=O)c3ccco3)cc2)CC1	u	-2%	-9%	22µM*	8%	7%
CCOC(=O)c1ccccc1NC(=O)CSc1cn(CC(=O)N2CCCCCC2)c2ccccc12	x	x	-1%	-18%	x	x
CCOC(=O)/C=C(C)/C=C/C=C(C)/C=C/c1c(C)cc(OC)c(C)c1C	x	x	x	-10%	x	x
C[n+]1cc2c3c(ccc2c2ccc4cc5c(cc4c21)OCO5)OCO3	x	x	x	16µM*!	x	x
COc1ccccc1N(CC(=O)Nc1ccc(C)c(Cl)c1)S(=O)(=O)c1ccc(C)cc1	x	x	1%	-4%	x	x
Fc1ccc(C2CC(c3cccs3)=NN2c2ccccc2)cc1 (stereo unspecified)	-2%	32µM*	-4%	-10%	0%	i
C[C@]12CCC3c4ccc(OC(=O)c5ccccc5)cc4CCC3C1CCC2=O (stereo partly specified)	x	x	x	0%	x	x
CCCCNc1c(-c2cccc(-c3ccc(OC)cc3)c2)nc2ccc(C)cn12	-3%	35µM*	2%	-13%	-7%	412%
O=C(Nc1ccccc1O)N1c2ccccc2Sc2ccccc21	x	10%	-1%	-10%	0%	25µM*
CC[C@@]12CCCN3CCc4c(n(c5ccccc45)[C@](O)(C(=O)OC)C1)[C@H]32	x	x	x	13µM*!	x	x
SMILES	p53 reactivator	AT treatment	ERG-DNA inh	GCN5L2 inh	Tb PFK inh	ASM inhibitor
CC1=C(C(=O)Nc2cccnc2)C(c2ccccn2)n2nnnc2N1 (stereo unspecified)	-7%	11%	1%	7.1µM*	-1%	1%
COc1ccccc1/C=C\C(=O)O	x	x	x	-1%	x	x
O=C(CN1C(=O)c2cccc3cccc1c23)Nc1ccc2c(c1)OCO2	-5%	-2%	x	3.5µM*	1%	12%
COc1ccc(N2CSC3=C(C#N)C(c4cc(OC)ccc4OC)CC(=O)N3C2)c(OC)c1 (stereo unspecified)	29%	15%	3%	u	-4%	11%
O=C1CCCC(O)=C1N=Nc1ccc(C(=O)O)cc1	3%	3%	28µM*	-15%	-26%	-1%
Cc1ccc(S(=O)(=O)N2CCN(Cc3ccccc3C(F)(F)F)CC2)cc1	6%	0%	-9%	1.6µM*	-2%	-2%
CC1(C)CCC[C@]2(C)[C@H]3CC(=O)O[C@]3(C)CC[C@@H]12	-3%	1%	-10%	1%	-7%	1%
COC(=O)[C@@H]1C[C@@]2(O)[C@@H](O)[C@@H](O)[C@@H](O)C[C@H]2N1Cc1ccc(Cl)cc1	-2%	40µM*	6%	u	1%	3%
O=C(CCC(=O)N1CCSc2ccccc21)NCc1cccc(Cl)c1	3%	4%	-12%	4.5µM*	1%	2%
CCCn1nc(NC(C)=O)c2cc3cccc(C)c3nc21	-9%	14µM*	8%	-7%	15%	427%
COc1cc(/C=C2\CCOC2=O)cc(OC)c1OC	-7%	1µM*	3%	-10%	9%	-2%
CCc1cccc2c3c([nH]c12)[C@@](CC)(CC(=O)O)OCC3	x	x	x	13µM*	x	x
N=C(C[C@@H](O)COc1ccccc1-c1ccccc1)N1CCCCC1	x	x	x	-4%	x	x
CCn1cc(CNC(=O)c2cc(COc3ccc(F)cc3Cl)on2)cn1	2%	9%	9%	3%	5%	-1%
CCCn1nc(NC(=O)c2cccs2)c2cc3cc(OC)ccc3nc21	u	u	-10%	-18%	9%	414%
C(=C1/CCCC2=C1Nc1ncnn1C2c1ccccc1)/c1ccccc1 (stereo unspecified)	-12%	40µM*	x	0%	6%	x

Screening data (PubChem)
